# From PubChem BioAssay (EPA / NIEHS)
# Several values for one entry are separate records, joined by “and”; a condition that tells them apart may be missing. Identical values can stand only once. Records with an inconclusive call do not appear. Some structures have more than one record in an assay (separate samples or runs), and their calls can disagree. Activity calls are given as the source filed them. Rule for the calls, unless noted: active = hit-call score of the fitted dose curve at least 0.9, where 1 is the maximum; inconclusive = response in the unintended direction; inactive = score below 0.9.
# Assays:
# [1] = read-out: sulfotransferase (SULT2A), SULT2A1 (gene 6822); assay: CLD_SULT2A_24hr: CellzDirect (CLD) Gene Expression Assay for sulfotransferase (SULT2A) at 24 hours (AID 2283694);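 for AC50: potency for increased SULT2A1 mRNA level as induction over DMSO baseline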
# Outline: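 Primary human hepatocytes from two donor preparations were dosed daily with fresh solutions, vehicle 0.2% DMSO. At 24 h, lysates went to quantitative nuclease protection (qNPA) with S1 digestion and chemiluminescent readout. Cytotoxicity was annotated from phase-contrast morphology.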
# [2] = read-out: ABC Transporter (ABCB11), ABCB11 (gene 8647); assay: CLD_ABCB11_48hr: CellzDirect (CLD) Gene Expression Assay for ABC Transporter (ABCB11) at 48 hours (AID 2283697)
# Outline: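 Primary human hepatocytes from two donor preparations dosed daily for two days at multiple concentrations; 0.2% DMSO vehicle. ABCB11 mRNA at 48 h by quantitative nuclease protection assay, chemiluminescence; fitted for induction versus DMSO.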
# [3] = read-out: Cytochrome P450 2B6 (Homo sapiens) (UniProt P20813); assay: CLD_CYP2B6_48hr: CellzDirect (CLD) Gene Expression Assay for xenobiotic metabolism (CYP2B6) at 48 hours (AID 2283699);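 note: actives raise transcript level above DMSO so potency reflects induction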
# Outline: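 Primary human hepatocytes dosed daily for two days over multiple concentrations, 0.2% DMSO vehicle; CYP2B6 mRNA quantified at 48 h by qNPA chemiluminescence. Induction fitted as gain of signal versus DMSO; cytotoxicity annotated by morphology.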
# [4] = read-out: Broad substrate specificity ATP-binding cassette transporter ABCG2 (Homo sapiens) (UniProt Q9UNQ0); assay: CLD_ABCG2_48hr: CellzDirect (CLD) Gene Expression Assay for ABC Transporter (ABCG2) at 48 hours (AID 2283704);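 for AC50: potency for induction of ABCG2 mRNA above the DMSO baseline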
# Outline: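 Primary human hepatocytes from two donors, dosed daily for 2 days, 0.2% DMSO vehicle, several concentrations. ABCG2 mRNA at 48 h by qNPA chemiluminescence, gain fitted versus DMSO; cytotoxicity flagged by morphology.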
# [5] = read-out: xenobiotic metabolism (CYP1A1), CYP1A1 (gene 1543); assay: CLD_CYP1A1_48hr: CellzDirect (CLD) Gene Expression Assay for xenobiotic metabolism (CYP1A1) at 48 hours (AID 2283705)
# Outline: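 Primary human hepatocytes from two donors dosed daily for two days at multiple concentrations, 0.2% DMSO vehicle; CYP1A1 mRNA induction at 48 h by qNPA chemiluminescence. Cytotoxicity noted by phase-contrast morphology.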
# [6] = read-out: alkyl and aryl transferase (GSTA2), GSTA2 (gene 2939); assay: CLD_GSTA2_48hr: CellzDirect (CLD) Gene Expression Assay for alkyl and aryl transferase (GSTA2) at 48 hours (AID 2283708);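 note: active means mRNA induction above DMSO vehicle baseline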
# Outline: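 Primary human hepatocytes dosed daily for two days (0.2% DMSO vehicle), harvested at 48 h. GSTA2 mRNA induction measured by quantitative nuclease protection assay with chemiluminescent imaging, fitted for gain of signal relative to DMSO.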
# [7] = read-out: sulfotransferase (SULT2A), SULT2A1 (gene 6822); assay: CLD_SULT2A_48hr: CellzDirect (CLD) Gene Expression Assay for sulfotransferase (SULT2A) at 48 hours (AID 2283710);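 note: hits raise SULT2A1 transcript above the 0.2% DMSO vehicle baseline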
# Outline: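 Primary human hepatocytes (two donor preparations) dosed daily for two days with chemicals at multiple concentrations, vehicle 0.2% DMSO; SULT2A1 mRNA induction at 48 h by quantitative nuclease protection assay, chemiluminescent read-out, fitted for gain of signal versus DMSO.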
# [8] = STM_H9_OrnithineISnorm_perc: Stemina devTOX quickPredict H9 human embryonic stem cell (hESC)-based Assay for Ornithine (ORN) Metabolite Biomarker, Normalized (AID 2283712; active = hit-call score of the fitted dose curve at least 0.9, where 1 is the maximum; inactive = score below 0.9;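 note: ornithine released into spent medium during last day measured by mass spectrometry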)
# Outline: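 H9 human embryonic stem cells kept pluripotent receive test chemical over 72 h, refreshed daily by media exchange. Media from the closing 24 h is deproteinized and analysed by UPLC-HRMS on an amide column; ornithine signal is scaled to labelled standard and vehicle.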
# [9] = STM_H9_CystineISnorm_perc: Stemina devTOX quickPredict H9 human embryonic stem cell (hESC)-based Assay for Cystine (CYSS) Metabolite Biomarker, Normalized (AID 2283713; active = hit-call score of the fitted dose curve at least 0.9, where 1 is the maximum; inactive = score below 0.9)
# Outline: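 H9 hESC, pluripotent; compound 72h, re-dosed q24h with medium change. Last-24h medium → 40% acetonitrile deproteinization → UPLC-HRMS. CYSS area / C13-CYSS standard, then % of 0.1% DMSO median.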
# [10] = STM_H9_OrnCyssISnorm_ratio: Stemina devTOX quickPredict H9 human embryonic stem cell (hESC)-based Assay for Ornithine (ORN):Cystine (CYSS) Ratio (AID 2283714)
# Outline: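 Steps: H9 hESCs in pluripotent state dosed 72h, medium plus compound renewed every 24h; conditioned medium from the final 24h deproteinized in 40% acetonitrile; ORN and CYSS quantified by UPLC-HRMS with C13 spike-ins; ratio relative to vehicle.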
# [11] = Tanguay_ZF_120hpf_ActivityScore_legacy: (Legacy) Oregon State University Tanguay Lab 120 Hour Post-fertilization zebrafish Assay Score for Activity (AID 2283742);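 for AC50: dechorionated Tropical 5D wild-type zebrafish embryos held singly per well; static exposure from 6 hpf until 120 hpf at 28 °C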
# Outline: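 Embryos are staged, enzymatically dechorionated at 4 hpf, placed individually at 6 hpf, then held in test chemical (0.64% DMSO) at 28C until 120 hpf. Mortality and malformations are scored by brightfield, with non-mortality endpoints skipped for dead embryos.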
# [12] = read-out: Cytochrome P450 2C9 (Homo sapiens) (UniProt P11712); assay: CLD_CYP2C9_48hr: CellzDirect (CLD) Gene Expression Assay for xenobiotic metabolism (CYP2C9) at 48 hours (AID 2283701; active = hit-call score of the fitted dose curve at least 0.9, where 1 is the maximum; inactive = score below 0.9)
# Outline: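 Primary human hepatocytes (two donor preparations) dosed daily for two days with test chemicals, 0.2% DMSO vehicle; harvested at 48 h. mRNA induction quantified by qNPA chemiluminescence, fitted for gain of signal against DMSO baseline; cytotoxicity annotated from phase-contrast morphology.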
# [13] = read-out: xenobiotic metabolism (CYP1A2), CYP1A2 (gene 1544); assay: CLD_CYP1A2_48hr: CellzDirect (CLD) Gene Expression Assay for xenobiotic metabolism (CYP1A2) at 48 hours (AID 2283703)
# Outline: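 Primary human hepatocytes from two donor preparations were dosed daily for two days at multiple concentrations in 0.2% DMSO vehicle. CYP1A2 mRNA was measured at 48 hours by chemiluminescent quantitative nuclease protection assay, with gain of signal fitted versus DMSO and cytotoxicity annotated from morphology.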
# [14] = read-out: organic anion transporter (SLCO1B1), SLCO1B1 (gene 10599); assay: CLD_SLCO1B1_48hr: CellzDirect (CLD) Gene Expression Assay for organic anion transporter (SLCO1B1) at 48 hours (AID 2283707)
# Outline: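 Primary human hepatocytes from two donor preparations dosed daily for two days with multiple concentrations, 0.2% DMSO vehicle. SLCO1B1 mRNA at 48 h by quantitative nuclease protection assay, chemiluminescence; gain-of-signal fitted versus DMSO.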
# [15] = read-out: glucuronosyltransferase (UGT1A1), UGT1A1 (gene 54658); assay: CLD_UGT1A1_48hr: CellzDirect (CLD) Gene Expression Assay for glucuronosyltransferase (UGT1A1) at 48 hours (AID 2283709);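 note: actives increase expression relative to DMSO so potency refers to induction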
# Outline: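 Human primary hepatocytes dosed daily for two days (0.2% DMSO vehicle), harvested at 48 h. UGT1A1 mRNA induction measured by quantitative nuclease protection assay with chemiluminescence; gain of signal versus DMSO; cytotoxicity flagged from morphology.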
# [16] = read-out: HMG-CoA synthase (HMGCS2), HMGCS2 (gene 3158); assay: CLD_HMGCS2_48hr: CellzDirect (CLD) Gene Expression Assay for HMG-CoA synthase (HMGCS2) at 48 hours (AID 2283711)
# Outline: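 Primary human hepatocytes from two donors dosed daily for two days, 0.2% DMSO vehicle. HMGCS2 mRNA measured 48 h after dosing by quantitative nuclease protection assay with chemiluminescent read-out; induction fitted relative to DMSO, cytotoxicity flagged by microscopy.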
# [17] = CEETOX_H295R_MTT_cell_viability: Viability Assessment in the CeeTox HT-H295R MTT Assay (AID 2283718; active = hit-call score of the fitted dose curve at least 0.9, where 1 is the maximum; inactive = score below 0.9)
# Outline: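 MTT reduction (0.5 mg/ml, 4 h at 37 C; absorbance at 570 and 650 nm) gave viability as background-corrected percent change versus controls. H295R cells had 48 h forskolin (10 uM) prestimulation, then 48 h chemical exposure at 0.1% DMSO.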
# [18] = read-out: glucuronosyltransferase (UGT1A1), UGT1A1 (gene 54658); assay: CLD_UGT1A1_24hr: CellzDirect (CLD) Gene Expression Assay for glucuronosyltransferase (UGT1A1) at 24 hours (AID 2283696)
# Outline: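 Primary human hepatocytes from two donor preparations were dosed (0.2% DMSO vehicle) and harvested at 24 h; UGT1A1 mRNA induction was quantified by chemiluminescent qNPA, fitted as gain relative to DMSO.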
# [19] = CLD_ACTIN_48hr: CellzDirect (CLD) Gene Expression Assay for Baseline Control (Actin) at 48 hours (AID 2283702)
# Outline: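 Primary human hepatocytes (two donor preparations) dosed daily for two days with ToxCast chemicals at multiple concentrations versus 0.2% DMSO vehicle; harvested at 48 h. Actin mRNA measured as a background control by quantitative nuclease protection assay with chemiluminescence.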
# Sequence of Broad substrate specificity ATP-binding cassette transporter ABCG2 (Homo sapiens) (Q9UNQ0 whole entry, looked up): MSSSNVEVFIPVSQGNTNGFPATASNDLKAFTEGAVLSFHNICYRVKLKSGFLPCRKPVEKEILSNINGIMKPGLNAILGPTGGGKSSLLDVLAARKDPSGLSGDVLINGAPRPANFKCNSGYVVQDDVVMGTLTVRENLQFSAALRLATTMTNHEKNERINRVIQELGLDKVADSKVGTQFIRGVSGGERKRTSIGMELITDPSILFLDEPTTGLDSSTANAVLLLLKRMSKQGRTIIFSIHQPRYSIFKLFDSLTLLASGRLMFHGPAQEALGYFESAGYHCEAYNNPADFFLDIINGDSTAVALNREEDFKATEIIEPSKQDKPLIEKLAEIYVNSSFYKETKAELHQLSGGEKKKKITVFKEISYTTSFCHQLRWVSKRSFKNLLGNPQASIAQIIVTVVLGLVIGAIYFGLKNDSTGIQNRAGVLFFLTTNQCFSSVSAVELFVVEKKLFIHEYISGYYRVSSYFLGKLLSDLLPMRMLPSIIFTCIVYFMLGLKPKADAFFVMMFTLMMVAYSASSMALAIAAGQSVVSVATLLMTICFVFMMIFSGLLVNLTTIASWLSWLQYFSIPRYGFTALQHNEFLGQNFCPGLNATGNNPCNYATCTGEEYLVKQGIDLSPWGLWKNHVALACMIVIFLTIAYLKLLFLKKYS
compound,measurement,setting,value
CCc1nn(C)c(C(=O)NCc2ccc(C(C)(C)C)cc2)c1Cl,AC50,[1],3.71 µM (active)
same,AC50,[2],37 µM (active)
same,AC50,[3],37.3 µM (active)
same,AC50,[4],26.2 µM (active)
same,AC50,[5],8.98 µM (active)
same,outcome,[6],inactive
same,AC50,[7],20 µM (active)
same,AC50,[8],1.84 µM (active)
same,AC50,[9],1.82 µM (active)
same,AC50,[10],1.55 µM (active)
same,AC50,[11],2.81 µM (active)
O=C(O)c1nc(Cl)ccc1Cl,outcome,[1],inactive
same,AC50,[2],6.55 µM (active)
same,AC50,[3],4.4 µM (active)
same,outcome,[12],inactive
same,AC50,[13],7.28 µM (active)
same,outcome,[4],inactive
same,AC50,[5],4.17 µM (active)
same,outcome,[14],inactive
same,outcome,[6],inactive
same,outcome,[15],inactive
same,outcome,[7],inactive
same,outcome,[16],inactive
same,outcome,[11],inactive
COC(=O)c1ccccc1C(=O)OC,outcome,[1],inactive
same,outcome,[2],inactive
same,outcome,[3],inactive
same,outcome,[12],inactive
same,outcome,[13],inactive
same,outcome,[4],inactive
same,outcome,[14],inactive
same,outcome,[6],inactive
same,outcome,[15],inactive
same,outcome,[7],inactive
same,outcome,[16],inactive
same,outcome,[8],inactive
same,outcome,[9],inactive
same,outcome,[10],inactive
same,outcome,[17],inactive
same,outcome,[11],inactive
COC(=O)C(C)Oc1ccc(Oc2ccc(Cl)cc2Cl)cc1 (stereo not drawn),outcome,[1],inactive
same,outcome,[18],inactive
same,outcome,[2],inactive
same,AC50,[3],20 µM (active)
same,outcome,[3],inactive
same,outcome,[12],inactive
same,outcome,[19],inactive
same,AC50,[13],20 µM (active) and 12.1 µM (active)
same,outcome,[13],inactive
same,outcome,[4],inactive
same,outcome,[5],inactive
same,outcome,[14],inactive
same,outcome,[6],inactive
same,AC50,[15],20 µM (active)
same,outcome,[15],inactive
same,outcome,[7],inactive
same,AC50,[16],35.6 µM (active)
same,outcome,[16],inactive
same,outcome,[11],inactive
COC(=O)N(OC)c1ccccc1COc1ccn(-c2ccc(Cl)cc2)n1,outcome,[1],inactive
same,AC50,[2],35.7 µM (active)
same,outcome,[3],inactive
same,AC50,[13],0.54 µM (active)
same,AC50,[4],20 µM (active)
same,AC50,[5],1.9 µM (active)
same,outcome,[14],inactive
same,AC50,[6],33.8 µM (active)
same,AC50,[7],9.28 µM (active)
same,outcome,[16],inactive
same,AC50,[8],0.85 µM (active)
same,AC50,[9],0.743 µM (active)
same,AC50,[10],0.806 µM (active)
same,AC50,[11],0.409 µM (active)
CCON=C(CC)C1=C(O)CC(c2c(C)cc(C)cc2C)CC1=O (stereo not drawn),outcome,[1],inactive
same,outcome,[2],inactive
same,outcome,[3],inactive
same,outcome,[12],inactive
same,outcome,[19],inactive
same,outcome,[13],inactive
same,outcome,[6],inactive
same,outcome,[15],inactive
same,outcome,[7],inactive
same,outcome,[16],inactive
same,outcome,[8],inactive
same,outcome,[9],inactive
same,outcome,[10],inactive
same,outcome,[17],inactive
same,outcome,[11],inactive
